Assay results: PubChem BioAssay (NCI)
The panel holds about 83,000 compounds, 20% with a hit somewhere; the sample as a whole holds those more often.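 How to read the values: 0–100, growth inhibition (40 = 60% inhibited); 0, no net growth; -100 to 0, cell death (-40 = 40% of starting cells died; -100 = all dead).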 Active and inactive are the calls of the source. The calls were made as follows: active = growth percent below 10; inactive = the rest.

Assays:
Experiment in all cases: NCI-60 one-dose screen, 48 h (100 = growth as untreated, 0 = no growth, -100 = all killed)
[1] = tested on: SK-MEL-2 melanoma; conditions: 10 µM unless noted
[2] = tested on: SN12C renal; conditions: 10 µM unless noted
[3] = tested on: UO-31 renal; conditions: 10 µM unless noted
[4] = tested on: TK-10 renal; conditions: 10 µM unless noted
[5] = tested on: ACHN renal; conditions: 10 µM unless noted
[6] = tested on: CAKI-1 renal; conditions: 10 µM unless noted
[7] = tested on: A498 renal; conditions: 10 µM
[8] = tested on: HL-60(TB) leukemia; conditions: 10 µM unless noted
[9] = tested on: MOLT-4 leukemia; conditions: 10 µM unless noted
[10] = tested on: SR leukemia; conditions: 10 µM unless noted
[11] = tested on: RPMI-8226 leukemia; conditions: 10 µM unless noted
[12] = tested on: OVCAR-8 ovarian; conditions: 10 µM unless noted
[13] = tested on: OVCAR-5 ovarian; conditions: 10 µM unless noted
[14] = tested on: OVCAR-4 ovarian; conditions: 10 µM unless noted
[15] = tested on: SK-OV-3 ovarian; conditions: 10 µM unless noted
[16] = tested on: IGROV1 ovarian; conditions: 10 µM unless noted
[17] = tested on: OVCAR-3 ovarian; conditions: 10 µM unless noted
[18] = tested on: CCRF-CEM leukemia; conditions: 10 µM unless noted
[19] = tested on: HS 578T breast; conditions: 10 µM unless noted
[20] = tested on: EKVX NSCLC; conditions: 10 µM unless noted

Measured: growth

O=C1OCCC1Br (stereo not drawn)
inactive: [1] 96.5% | [2] 103% | [3] 96.4% | [4] 104% | [5] 102% | [6] 95% | [7] 101% | [8] 78.1% | [9] 107% | [10] 92.3% | [11] 97.2% | [12] 96.2% | [13] 104% | [14] 107% | [15] 99.4% | [16] 110% | [17] 112%

O=C(NCCN1CC1)C(=O)NCCN1CC1
inactive: [1] 97.1% | [2] 87.3% | [3] 96.4% | [4] 83.6% | [5] 67.9% | [6] 20.9% | [7] 105% | [8] 63.1% | [18] 56.8% | [9] 55.3% | [10] 19% | [11] 98.5% | [12] 69.3% | [13] 104% | [14] 106% | [15] 98% | [16] 78.5% | [17] 99.6% | [19] 107%

COC(=O)C1OC(Oc2ccc(N(CCCl)CCCl)cc2)C(OC(C)=O)C(OC(C)=O)C1OC(C)=O (stereo not drawn)
active: [6] 3.7% | [10] 4.19%
inactive: [1] 109% | [2] 62.4% | [3] 73.1% | [4] 92.5% | [5] 27.4% | [7] 104% | [8] 40.1% | [18] 37.2% | [9] 37.3% | [11] 96.6% | [12] 84.8% | [13] 90.4% | [14] 87.7% | [15] 96.7% | [17] 94.2% | [19] 102%

COc1ccc(/C=C\c2cc(OC)c(OC)c(OC)c2)c(NS(=O)(=O)c2ccc(Cl)cc2)c1O
inactive: [2] 22.1% | [3] 33.7% | [4] 25.1% | [5] 25.9% | [6] 28.1% | [13] 49.2% | [14] 33.1% | [15] 21.9% | [16] 30.1% | [19] 10.9%
active: [1] 0.0535% | [7] -13% | [8] -38.8% | [18] 7.81% | [10] 7.33% | [11] 7.02% | [12] 2.97% | [17] -31.1%

ClCCN(CCCl)Cc1ccc(Nc2ccnc3cc(Cl)ccc23)cc1
active: [1] -19.5% | [5] 5.15% | [6] -32.8% | [8] -38.6% | [9] -33.5% | [10] -15.9% | [11] 0.54%
inactive: [2] 18.8% | [3] 34.6% | [4] 59.5% | [7] 77.1% | [12] 37.9% | [13] 74.1% | [14] 48.2% | [15] 53.5% | [16] 55.4% | [17] 39.7%

N/C(=N\N=C\c1ccc(-c2ccccc2)cc1)N[N+](=O)[O-]
active: [7] 5.42% | [8] -16.2% | [9] 5.54% | [10] 5.79% | [17] -19.8%
inactive: [1] 47.1% | [2] 53.3% | [3] 45.2% | [4] 44.6% | [5] 52.5% | [6] 27.5% | [18] 11.9% | [11] 20.1% | [12] 42.6% | [13] 56.9% | [14] 61.5% | [15] 35.4% | [16] 34.6% | [19] 44.3%

ClCCN(CCCl)c1ccc(/C=N/Nc2ncnc3nc[nH]c23)cc1
active: [10] 6.32%
inactive: [20] 85.1% | [2] 67.2% | [3] 54.2% | [4] 113% | [5] 74.8% | [6] 64% | [7] 98.4% | [8] 92% | [18] 42.4% | [9] 26.3% | [11] 91.9% | [12] 80% | [13] 124% | [14] 80.3% | [15] 82.6% | [16] 28.3% | [17] 98.5% | [19] 151%

O=C([O][Hg][c]1ccccc1)c1ccccc1
inactive: [7] 40.7% | [15] 64.9% | [19] 12.9%
active: [1] -33.3% | [2] -85.4% | [3] -92.2% | [4] -86.5% | [5] -90.5% | [8] -53.5% | [18] -33.8% | [9] -27.5% | [10] -7.13% | [11] -36.7% | [12] -29% | [13] -82.3% | [14] -1.64% | [16] -64% | [17] -94.4%

Cc1ccc(C(=O)NCCCOc2ccc(N)cc2Cl)cc1S(=O)(=O)F
inactive: [1] 78.7% | [2] 105% | [3] 70.7% | [4] 97.1% | [5] 105% | [7] 82.4% | [8] 98.8% | [18] 88.7% | [9] 79.7% | [10] 87.9% | [11] 85.6% | [12] 101% | [13] 102% | [14] 97.5% | [15] 82.1% | [16] 95.5% | [17] 98.8% | [19] 98%

COc1ccc(C(=O)c2sc3nc4c(cc3c2N)N2CCC4CC2)cc1OC
inactive: [2] 93.4% | [3] 52.8% | [4] 91.7% | [5] 81.8% | [6] 79.7% | [7] 116% | [8] 94.5% | [18] 74.7% | [10] 83.4% | [11] 51.4% | [12] 85.7% | [13] 107% | [14] 85.7% | [15] 96.2% | [16] 104% | [17] 100% | [19] 100%

COc1cc(C=Nc2cc(Cl)cc(Cl)c2)ccc1N(CCCl)CCCl
inactive: [1] 113% | [2] 87.6% | [3] 66.6% | [4] 148% | [5] 63% | [7] 65.2% | [8] 88.1% | [18] 56.4% | [9] 58.9% | [10] 41.2% | [11] 75% | [12] 90.5% | [13] 105% | [14] 99.5% | [15] 91.1% | [16] 56.7% | [17] 91.1% | [19] 93.5%

COc1cc(/C=C\c2cc(OC)c(OC)c(OC)c2)cc(NS(=O)(=O)c2cccc(Cl)c2)c1OC
active: [8] 4.54% | [18] 9.72% | [17] -36.3%
inactive: [1] 23.5% | [2] 27.7% | [3] 32.1% | [4] 63.3% | [5] 16.4% | [6] 11.4% | [10] 10.6% | [11] 18.1% | [12] 18.2% | [13] 19.5% | [14] 37.4% | [15] 16.9% | [16] 26.3% | [19] 45.4%

CC(=O)C(c1c(O)c2ccccc2oc1=O)c1cc(=O)oc2c1ccc1ccccc12 (stereo not drawn)
inactive: [20] 92.1% | [2] 87.1% | [3] 80.3% | [4] 116% | [5] 101% | [7] 79.8% | [8] 96.9% | [18] 94.5% | [9] 90.2% | [10] 92.5% | [11] 94% | [12] 99.4% | [13] 99.4% | [14] 101% | [15] 94.6% | [16] 106% | [17] 110% | [19] 91.5%

C=CC[n+]1ccc(-c2cc[n+](CC=C)cc2)cc1
inactive: [2] 103% | [3] 95% | [4] 126% | [5] 103% | [6] 94.2% | [7] 100% | [8] 93.3% | [18] 84.7% | [9] 88.8% | [10] 93.9% | [11] 79.9% | [12] 61.3% | [13] 126% | [14] 37.6% | [15] 108% | [16] 13.6% | [17] 40.7% | [19] 116%

CO[C@H](C(=O)O)[C@@H]1Cc2cc3cc(OC4CC(OC5CC(O)C(O)C(C)O5)C(O)C(C)O4)c(C)c(O)c3c(O)c2C(=O)[C@H]1OC1CC(OC2CC(OC3CC(C)(O)C(O)C(C)O3)C(O)C(C)O2)C(O)C(C)O1 (stereo partly drawn)
active: [3] 8.85% | [5] 2.89% | [7] -55.7% | [9] 1.78% | [11] 6.67% | [19] -1.09%
inactive: [20] 31.3% | [2] 15.3% | [4] 24.2% | [6] 25.7% | [8] 41.3% | [18] 23.8% | [10] 10.4% | [12] 13.5% | [13] 17.6% | [14] 19.7% | [15] 23.7% | [16] 35.4% | [17] 10%

COc1ccc(S(=O)(=O)Nc2c(/C=C\c3cc(OC)c(OC)c(OC)c3)ccc(OC)c2O)cc1OC
active: [1] 9.91% | [8] 4.28% | [15] 9.89% | [17] -20.9%
inactive: [2] 31% | [3] 49.3% | [4] 70.9% | [5] 29.6% | [6] 22.8% | [18] 12% | [9] 16.8% | [10] 15.9% | [11] 25.4% | [12] 20.3% | [13] 33.7% | [14] 43% | [16] 23.9% | [19] 16.3%
